Sampled rows, rich in hits. Any-hit rate of the full collection: about 19%.
TDP1 cell noCPT – qHTS for Inhibitors of human tyrosyl-DNA phosphodiesterase 1 (TDP1): qHTS in cells in absence of CPT | 420,000 tested, 15% active | Potency, µM (doses to about 46.2 µM), actives largely listed as inhibitors | DT40 Tdp1-/- hTDP1 cells, no CPT, ATP luminescence, 48 h | AID 686978, 2013; note: nearly all actives have a fitted effect of over 55% in size
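Compound effects on proliferation are scored in DT40 Tdp1-/-;hTDP1 cells in the absence of CPT. ATP levels (CellTiter-Glo luminescence) are recorded after a ≥48 hr, 37 °C incubation.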
TDP1 cell CPT – qHTS for Inhibitors of human tyrosyl-DNA phosphodiesterase 1 (TDP1): qHTS in cells in presence of CPT; chicken DT40 Tdp1-/-;hTDP1 cells + 20 nM CPT, ATP luminescence, 48 h; Potency, µM (highest dose often 46.2 µM), most hits filed as inhibitors; 420,000 tested, 12% active; note: nearly all actives have a fitted effect of over 55% in size
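Cell growth measured by CellTiter-Glo luminescence after a minimum 48 h, 37 C compound exposure with 20 nM CPT in Tdp1-knockout DT40 cells stably expressing hTDP1, seeded 400/well; qHTS titration format.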
IL-1B inflam inh – qHTS for Inhibitors of Inflammasome Signaling: IL-1-beta AlphaLISA Primary Screen; THP-1 LPS/ATP IL-1B secretion, AlphaLISA, 16 h; hits give low values; activity change, % at 57.5 µM; 360,000 tested, 4.7% active; AID 743279, 2014; in the data active = activity change below about -50%; inconclusive = mostly about -30% to -49%
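THP-1 cells pretreated 1 hr with compounds (up to 57.5 uM final), then stimulated with LPS (250 ng/mL final) plus ATP (1.25 mM final); secreted IL-1B measured by AlphaLISA after 16 hr, decreased signal indicating inhibition.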
HT1080-NT tox – qHTS for induction of synthetic lethality in tumor cells producing 2HG: qHTS for the HT-1080-NT fibrosarcoma cell line; 360,000 tested, 1.6% active; Potency, µM (series often up to 46.1 µM), actives largely listed as cytotoxic; HT-1080-NT fibrosarcoma viability, CellTiter-Glo ATP luminescence, 48 h;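 note: NT is the 2HG producing partner of a matched IDH1 knockdown line; nearly all actives have a fitted effect of over 55% in size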
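HT-1080-NT; 750 cells/well; 5% FBS RPMI; 48 h compound, 37 degrees C; CellTiter-Glo luminescence; curve fitting and curve-class assignment.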
HT1080 IDH1KD tx – qHTS for induction of synthetic lethality in tumor cells producing 2HG: qHTS for the HT-1080-IDH1KD cell line; 360,000 tested, 2% active; HT-1080 IDH1 knockdown viability, ATP luminescence, 48 h; Potency, µM (titrated, usually from 46.1 µM), actives largely listed as cytotoxic
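After a 2 h attachment period, IDH1KD HT-1080 cells took pin-transferred compound for 48 h at 37 °C; ATP-based luminescence after 10 min room-temperature reagent incubation reported viability.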
Large screens that a line does not name were inactive; ! = not confirmed by another sample. Unless noted, calls come from the whole dose curve; as a rule, active = well fitted curve in the direction sought with a large enough effect; inconclusive = small, poorly fitted or top-dose-only effect, or another doubt; inactive = no such curve, though single readings can be large; an effect the other way counts as inactive or inconclusive.

COc1ccccc1NC(=O)COc1ccc2c(c1)OCO2	none
CCc1ccc(N2C=C(C(=O)OC)C(c3ccccc3F)C(C#N)=C2N)cc1 (stereo not drawn)	TDP1 cell noCPT 23µM, TDP1 cell CPT inconclusive, HT1080-NT tox inconclusive, HT1080 IDH1KD tx inconclusive
CCCOc1ccc(C(=O)NCC(c2ccco2)N(C)C)cc1 (stereo not drawn)	none
Cn1c2ccccc2c2c(C(=O)N3CCN(c4ccccn4)CC3)cn(C3CCCC3)c(=O)c21	TDP1 cell noCPT 15µM, TDP1 cell CPT inconclusive, IL-1B inflam inh -59
COc1ccc(OC)c(S(=O)(=O)Nc2cnc3ccccc3c2)c1	TDP1 cell noCPT 23.1µM, TDP1 cell CPT inconclusive, HT1080-NT tox inconclusive
CCCNC(=O)C1(C)CCN(C(=O)c2cccc(C(F)(F)F)c2)C1 (stereo not drawn)	none
Cn1cc(CCCC(=O)NCc2ccc(F)cc2)c2ccccc21	TDP1 cell noCPT 21µM!, TDP1 cell CPT inconclusive
O=c1ccn(CCc2c[nH]c3ccccc23)c2c1CCCC2	IL-1B inflam inh -58
COc1ccc(NC(=O)CSc2nc3ccccc3nc2N2CCOCC2)cc1	none
O=C(CSc1nnnn1-c1ccc(F)cc1)NCc1cccs1	TDP1 cell noCPT inconclusive
COc1ccccc1CNC(=O)C1CC(c2cccc([N+](=O)[O-])c2)=NO1 (stereo not drawn)	TDP1 cell noCPT 23µM, TDP1 cell CPT 16µM, HT1080 IDH1KD tx inconclusive
CCc1ccccc1OCc1nc2ccc(S(=O)(=O)N3CCOCC3)cc2[nH]1	TDP1 cell noCPT inconclusive, TDP1 cell CPT 23.1µM
O=S1(=O)CC(N2CCC(c3ccccc3)CC2)CN1Cc1ccc(F)cc1 (stereo not drawn)	TDP1 cell noCPT inconclusive, TDP1 cell CPT inconclusive
O=c1c(-c2ccccc2)nc2cnc(Nc3ccccc3)nc2n1Cc1cccs1	none (no result: IL-1B inflam inh, HT1080-NT tox, HT1080 IDH1KD tx)
COCCCN1C(=O)C(=O)/C(=C(/O)c2ccc(S(=O)(=O)N3CCOCC3)cc2)C1c1ccc(C(C)C)cc1 (stereo not drawn)	none
COCc1cc(C)nc(OCC(=O)N/N=C/c2ccccc2O)c1C#N	TDP1 cell noCPT inconclusive, TDP1 cell CPT inconclusive, HT1080-NT tox inconclusive, HT1080 IDH1KD tx 18.4µM
O=C(N/N=C/c1ccncc1)c1cc2ccccc2o1	IL-1B inflam inh -52.5
CCC1CCCCN1Cc1nc2c(c(=O)n(C)c(=O)n2C)n1CC(C)C (stereo not drawn)	TDP1 cell noCPT inconclusive, TDP1 cell CPT inconclusive
Cc1cccc(-n2c(C)cc(/C=C3/C(=N)N4C(c5ccccc5)=CSC4=NC3=O)c2C)c1	TDP1 cell noCPT 21µM, TDP1 cell CPT inconclusive
Cc1cccc(C2Nc3ccccc3C(=O)N2CCc2ccccc2)n1 (stereo not drawn)	TDP1 cell noCPT inconclusive, TDP1 cell CPT inconclusive
CC1CCC(NC(=O)COc2ccc(C(=O)c3ccccc3)cc2)CC1 (stereo not drawn)	TDP1 cell noCPT 10.3µM, TDP1 cell CPT inconclusive, IL-1B inflam inh -64.8, HT1080 IDH1KD tx inconclusive
NC(=S)NN=Cc1c[nH]c2nccnc12	TDP1 cell noCPT 13µM, TDP1 cell CPT 16µM, HT1080 IDH1KD tx inconclusive
CCc1ccc(N2CCN(S(=O)(=O)CC34CCC(CC3=O)C4(C)C)CC2)cc1 (stereo not drawn)	TDP1 cell noCPT 20.6µM, IL-1B inflam inh -66.7
Cc1ccc(NC(=S)N2CCN(S(=O)(=O)c3ccc(C)cc3)CC2)cc1	none
CC(=O)N(Cc1nc2sc(C)c(C)c2c(=O)[nH]1)C1CCCC1	TDP1 cell noCPT inconclusive, TDP1 cell CPT 20.6µM
COc1cc(NS(C)(=O)=O)ccc1Cc1c2ccccc2nc2ccccc12	TDP1 cell noCPT 0.16µM, TDP1 cell CPT 0.082µM (no result: IL-1B inflam inh, HT1080-NT tox, HT1080 IDH1KD tx)
COc1ccc(CCNC(=O)CCC(=O)N2CC(C)Oc3ccc(Cl)cc32)cc1OC (stereo not drawn)	TDP1 cell noCPT inconclusive, TDP1 cell CPT 18µM
Cn1c(=O)c2c(ncn2CC(COCc2ccc(Cl)cc2)OCc2ccc(Cl)cc2)n(C)c1=O (stereo not drawn)	TDP1 cell noCPT 15µM, TDP1 cell CPT 23µM, HT1080 IDH1KD tx inconclusive
C=CCn1c(SCN2C(=O)c3ccccc3C2=O)nc2ccc(Cl)cc2c1=O	TDP1 cell noCPT 18µM, TDP1 cell CPT 18µM
CCOC(=O)N1CCN(C(=O)c2ccc3c(c2)N(C)C(=O)/C(=C\c2ccc(OCC)c(OC)c2)S3)CC1	TDP1 cell noCPT 16.4µM, TDP1 cell CPT inconclusive, IL-1B inflam inh inconclusive, HT1080 IDH1KD tx inconclusive
Cc1ccc(Cl)cc1NC(=O)C1C2CCC(O2)C1C(=O)O (stereo not drawn)	none
CCCCN1C[C@H](Cc2ccccc2)[C@@H](CC(=O)Nc2ccccc2)C1=O	TDP1 cell noCPT inconclusive, TDP1 cell CPT 16µM
O=C1CN(C(=O)c2ccc3nc(Cc4cccc(Cl)c4)oc3c2)CCN1	none
CC(C)C#Cc1ccc2c(c1)O[C@@H](CN(C)C(=O)c1cnccn1)[C@@H](C)CN([C@@H](C)CO)S2(=O)=O	TDP1 cell noCPT inconclusive, TDP1 cell CPT inconclusive
O=C(COC(=O)Cc1ccccc1)NCc1ccc2c(c1)OCO2	none
CCOC(=O)c1c(C)oc2ccc(OCc3cc(C(=O)OC)oc3C)cc12	TDP1 cell noCPT 13µM, TDP1 cell CPT 18µM, HT1080 IDH1KD tx inconclusive
O=C1Nc2ccccc2-n2nnnc2C1N1CCc2ccccc2C1 (stereo not drawn)	none
COc1ccccc1NC(=O)Cn1c(=O)n(Cc2nc(C)no2)c(=O)c2cc3c(cc21)OCO3	none (no result: IL-1B inflam inh, HT1080-NT tox, HT1080 IDH1KD tx)
O=C(N/N=C/c1cccnc1)c1cc2ccccc2o1	none
CCCn1c(N)c(C(=O)CN2CCN(S(=O)(=O)c3cccs3)CC2)c(=O)[nH]c1=O	none
CN(C)c1ccc(/C=C/c2ncnc3ccccc23)cc1	TDP1 cell noCPT 16µM, TDP1 cell CPT inconclusive (no result: IL-1B inflam inh, HT1080-NT tox, HT1080 IDH1KD tx)
CCc1c(C)sc2c1CCN(C(=O)Nc1cc(C)ccc1C)C2c1ccc(OC)cc1 (stereo not drawn)	TDP1 cell noCPT 26µM, TDP1 cell CPT inconclusive (no result: IL-1B inflam inh, HT1080-NT tox, HT1080 IDH1KD tx)
CCOC(=O)C1=CN(CC2CCCO2)C=C(C(=O)OCC)C1c1ccccc1C(F)(F)F (stereo not drawn)	TDP1 cell noCPT 18.4µM, TDP1 cell CPT inconclusive, HT1080-NT tox inconclusive
Cc1ccc(SCc2c(C(=O)N/N=C/c3ccoc3)nnn2-c2nonc2N)cc1	TDP1 cell noCPT inconclusive
